HCV inh: blocks hepatitis C virus; Potency, µM (highest dose often 41.8 µM), inactives show top-dose activity change, negative = inhibition, most hits filed as inhibitors; 340,000 tested, 3.4% active; Huh7.5.1 HCVcc-Cre infection, luciferase reporter, 44 h; active = well fitted inhibition curve with a large enough effect; inconclusive = small, poorly fitted or top-dose-only effect, or another doubt; inactive = no such curve, though single readings can be large or run the other way; also: potency is read from the fitted curve at half-maximal effect
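Reporter virus HCVcc-Cre (~0.5 moi) infects cells exposed to compound; seeding density 1,000 cells/well with 4 h settling beforehand. Luminescence, 15 sec read, taken 44 h post-infection following a 15 min RT substrate incubation.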
MARV entry inh: Marburg virus entry inhibition; Potency, µM (highest dose often 37.8 µM), inactives show at the highest dose activity change, negative = inhibition, usual class: inhibitors; 300,000 tested, 1.8% active; AID 540276; Marburg virus pseudotyped entry inhibition, cell reporter; calls by dose curve; tested in HEK293 cells; also: potency is read from the fitted curve at half-maximal effect
LASV entry inh: Lassa virus entry inhibition; Lassa virus pseudotype entry inhibition, cell reporter; Potency, µM (top dose mostly 37.9 µM), for the others: top-dose activity change, negative = inhibition, hits mostly inhibitors; 300,000 tested, 1.2% active; AID 540256; calls by dose curve; tested in HEK293 cells; also: potency is read from the fitted curve at half-maximal effect; nearly all actives have a fitted effect of over 50% in size
HCMV inh: human cytomegalovirus inhibition. HFF cells, HCMV-luciferase reporter, 72 h; stronger effect = lower value. activity change, negative = inhibition, % at 57.5 µM. 410,000 tested, 4.5% active. AID 1259415; in the data active = activity change below about -60%; inconclusive = no clear call, values can overlap the other calls; inactive = above about -39%
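Cell-based, HFFs, 1000 cells/well, 16 h 37C; cpds in DMSO + HCMV-luc, MOI 1 PFU/cell; 72 h 37C; OneGlo luminescence after 5 min RT; norm. to buffer vs Salinomycin 10uM.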
FMDV inh: blocks foot and mouth disease virus. Potency, µM (doses to about 57.9 µM), for inactives: at the top dose activity change, negative = inhibition, most hits filed as inhibitors. FMDV antiviral cell-based qHTS. 410,000 tested, 1.2% active; calls by dose curve; tested in HEK293T cells; also: read-out not given here; potency is read from the fitted curve at half-maximal effect; nearly all actives have a fitted effect of over 45% in size
The depositor's hits bear a star; ? = inconclusive; / = not tested or not shown; [ ] = another dose, or the depositor's remark. An excerpt weighted towards active compounds, which were near 7.9% of everything screened. % is scaled to controls: 0 for no effect and ±100 for the full control effect.

SMILES	HCV inh	MARV entry inh	LASV entry inh	HCMV inh	FMDV inh
O=C(Nc1ccn(Cc2ccccc2F)n1)c1ccc(COc2ccccc2Cl)cc1	16µM*	?	?	-98*	?
CCOC(=O)CN1C(=O)NC(c2cccc(C(F)(F)F)c2)C(C(=O)OC)=C1C (stereo not drawn)	/	-11%[14.2 µM]	/	/	/
Cc1ccc(C(=O)Nc2ccc3ccccc3c2)cc1	-24%	?	?	?	?
CN(C(=O)C(C)(C)C)C1c2c(ccc3ccccc23)OCC1CO (stereo not drawn)	-18%	-41%	?	55	?
O=C(Nc1cccc(C(F)(F)F)c1)c1cccnc1	-4%	-13%	2%	2	20%
CCCS(=O)(=O)c1snnc1C	23%	16%	12%	-72*	-17%
CCCCOc1ccc(C(=O)NCC2(N3CCN(C)CC3)CCCCC2)cc1	/	?	3%[46.1 µM]	-35	-4%
Cc1ccc(C)c(SCC(=O)NCC(c2ccco2)N2CCCCC2)c1 (stereo not drawn)	-13%	13µM*	?	?	-29%
CC1CC(CCN)(c2ccccc2)C(C)CN1C (stereo not drawn)	16%	4µM*	6%	?	9%
Cn1cc(/C=N\O)nc2c(=O)n(-c3ccccc3)c(=O)nc1-2	18%	12%[46.1 µM]	-30%	14	0%
CCOC(=O)c1cc(C#N)c(N2CCN(C(=O)c3cccc(C(F)(F)F)c3)CC2)nc1C(F)(F)F	8.9µM*	5µM*	1.8µM*	?	-39%
COc1ccc(C(=O)N/N=C(\c2ccccc2)c2ccccn2)cc1	2.8µM*	9.2µM*	?	-99*	-33%
CC(C(=O)Nc1ccccc1)n1nnc2sc3c(c2c1=O)CCCC3 (stereo not drawn)	/	-2%[46.1 µM]	6%[46.1 µM]	-15	-26%
COc1ccccc1C(=O)Nc1ccc(Oc2nnc(-c3ccc(C)cc3)c3ccccc23)cc1	?	-26%	-6%	-70*	-22%
CCCNC(=O)C(Cc1ccc(OC)cc1)NC(=O)c1ccc(C#N)cc1 (stereo not drawn)	3.2µM*	/	/	5	2%
CCCOc1ccc(C(=O)N/N=C/c2c[nH]c3ccc(Br)cc23)cc1	13µM*	-15%[46.1 µM]	?	-31	-11%
Cc1ccc(C(=O)N(c2ccccc2)C2CC(C)N(C(=O)c3ccco3)c3ccccc32)cc1 (stereo not drawn)	11µM*	?	-24%	?	-9%
Cn1cc(CN2CCCC(C(=O)Nc3cccc(-c4cc5ccccc5[nH]4)c3)C2)cn1 (stereo not drawn)	7.1µM*	?	?	-22	?
CC(C)c1ccc(C(=O)NC(=S)NCc2cccnc2)cc1	-12%	-19%	-21%	-74*	-27%
Cc1cccc(OCCSCc2nc3ccccc3[nH]2)c1	6.3µM*	?	?	6	?
COc1cccc(Cn2nnc(C(=O)NCc3ccc(Cl)cc3Cl)c2N)c1	/	?	-4%[46.1 µM]	-6	3%
Oc1ccc(O)c2c1C1(Cl)C(Cl)=C(Cl)C2(Cl)C1(Cl)Cl	?	?	1%[46.1 µM]	-64*	?
CC/C(=N/Nc1cccc(C)c1)c1cnnc(SC)n1	10µM*	?	-8%	-68*	?
O=C(NCc1ccc(F)cc1)c1c(O)nc2ccccn2c1=O	/	19%[46.1 µM]	/	-61*	-7%
CCc1ccc(NC(=O)COn2nnc3ccc(S(=O)(=O)N(C)C)cc32)cc1	?	?	?	-35	-27%
SMILES	HCV inh	MARV entry inh	LASV entry inh	HCMV inh	FMDV inh
CCOC(=O)[C@@H](C)N(Cc1ccc(OC)cc1)S(=O)(=O)N(Cc1ccccc1)[C@H](C(=O)OC)C(C)C	?	0%	/	-79*	-21%
CN(C)c1ccc(/C=N/N=C2/NC(=O)/C(=C/c3ccc([N+](=O)[O-])cc3)S2)cc1	6%	?	2µM*	-22	8.9µM*
Cn1nc(C(=O)NC2CCCN(Cc3ccccc3F)C2)c2ccccc2c1=O (stereo not drawn)	?	?	?	35	-24%
O=C1C2C3C=CC(CC3)C2C(=O)N1c1ccccc1 (stereo not drawn)	10%	/	/	-15	-6%
CCO[C@H]1OC(C(=O)N2CCN(Cc3ccccc3)CC2)=C[C@@H](c2coc3ccccc3c2=O)[C@@H]1CCCO	-21%	/	/	-15	-29%
O=C(NCc1ccccc1)c1c[nH]c2ccc(F)cc2c1=O	-25%	/	/	?	49%
Cc1ccc2sc(-c3ccc(NC(=O)c4cc(-n5cnnc5)ccc4Cl)cc3)nc2c1	0.89µM*	?	?	?	8%
Cn1nnnc1Sc1ncnc2scc(-c3cccc(S(C)(=O)=O)c3)c12	/	/	/	-5	-24%
c1cncc(-c2cn(C[C@H]3CC[C@@H]([C@@H]4CC[C@H](Cn5cc(-c6cccnc6)nn5)O4)O3)nn2)c1	10%	/	/	?	-2%
Cc1ccc(OCc2cc(C(=O)N(C)Cc3cnc4ccccn34)no2)cc1C	11µM*	/	/	?	?
C/C(=C\C(=O)c1ccccc1)NNC(=O)c1ccc(Cl)cc1	22%	3%[46.1 µM]	?	-73*	2%
COc1cccc(-c2nc(NCCNC(C)=O)c3ccccc3n2)c1	/	/	/	/	11%
C/C(CCN1CCc2nc(-c3ccccc3)c(-c3ccccc3)cc2C1)=N\OC[C@@H](O)[C@H]1O[C@@H]2OC(C)(C)O[C@@H]2[C@H]1O	/	26%[14.2 µM]	/	/	/
Cc1ccc(NC(=O)NCc2ccc3[nH]c(C)cc3c2)cc1	?	/	/	-84*	37%
C#CC[N+](C)(C)C(C#Cc1ccccc1)CC=C (stereo not drawn)	20%	-4%	22%	-89*	23%
COc1ccc(/C=C\C(=O)c2c(O)ccc3c(C)cc(=O)oc23)cc1OC	10µM*	?	?	-94*	35µM*
CC(C)COC(=O)N(C)c1ccc(C(O)(C(F)(F)F)C(F)(F)F)cc1	?	5%	3.5µM*	8	?
O=C1CC(=C(c2ccccc2)c2ccccc2)C(=O)N1CCCCN1CCN(c2ccccc2)CC1	1µM*	?	?	0	-24%
CN(C)S(=O)(=O)c1cccc(NC(=O)CCCSc2ccccc2)c1	11µM*	?	?	-8	-23%
CCOc1ccc(N2C(=O)C(c3nnnn3Cc3ccccc3)N(CCOC)C2=O)cc1 (stereo not drawn)	/	/	/	-21	/
CC(=O)c1ccc(OCC(=O)Nc2nnc(C3CC3)s2)cc1	/	/	/	-8	-17%
Cc1cc(C)nc(N/C(=N\S(=O)(=O)Cc2ccccc2)Nc2ccccc2Br)n1	-7%	2.8µM*	4.1µM*	?	37%
Cc1cc(NC(=O)CN2C(=O)NC(c3ccccc3)(c3ccc(C)c(C)c3)C2=O)no1 (stereo not drawn)	?	/	/	-12	38%
O=C(COc1ccc(-c2nnc(N3CCCCC3)c3ccccc23)cc1)N1CCCCC1	2%	?	?	-21	?
N#Cc1ccc(CSc2nc3c(c(=O)[nH]2)CCC3)cc1	/	11%[46.1 µM]	0%[46.1 µM]	27	-12%
O=[N+]([O-])c1ccc(N2CCCCC2)cn1	11%	/	/	5	35%
Cn1cnc(S(=O)(=O)N2CCCCN3[C@H](CO)[C@H](c4ccc(C#CC5CC5)cc4)[C@@H]3C2)c1	/	/	/	-6	/
Cc1nnc(NC(=O)CSc2nccn2-c2ccc(Cl)cc2)s1	/	/	11%[46.1 µM]	-11	-10%

Source: PubChem
